# High-throughput results: PubChem BioAssay, Sanford-Burnham Center for Chemical Genomics
# KKLEB tox: cytotoxicity in KKLEB CF airway cells, primary screen, cytotoxicity control for CF NF-kB inhibitor project, cell-based, uHTS, fluorescence assay plates | activity change (cytotoxicity), % at 5 µM | AID 602141, 2011 | 0.36% of 360,000 active | KKLEB CF airway cells viability, ATPlite luminescence, overnight; hits give low values; cells stimulated with P. aeruginosa culture filtrate;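 active = corrected activity change at or below -50% at 5 µM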
# CF NFkB inh: inhibitors of PAF-induced NF-kB signaling, primary screen, cell-based, GFP fluorescence, uHTS; inhibition, % at 5 µM; KKLEB NF-kB-GFP reporter, GFP fluorescence overnight; 0.86% of 360,000 active; AID 588850, 2011;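 active = at least 50% inhibition at 5 µM, scaled per plate between neutral and stimulator controls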;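 note: PAF is a Pseudomonas aeruginosa culture filtrate used as stimulus; plate controls were PAF-stimulated DMSO wells for no effect and unstimulated DMSO wells for full effect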
# HIF-2a inh: HIF-2a reporter inhibitors, primary screen, luminescence, 786-0 RCC cells; 786-0 RCC cells HIF-2a reporter, luciferase luminescence, overnight; inhibition, % at 18.8 µM; 0.72% of 360,000 active;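 active = inhibition of the luminescence signal of 40% or more relative to plate controls, in a single-dose primary screen at 18.75 µM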
# TWEAK Fn14 block: inhibitors of TWEAK-Fn14 signaling, primary screen, luciferase reporter cells, uHTS | TWEAK-stimulated Fn14 reporter cells, luciferase luminescence, 8 h | inhibition, % at 10 µM | 2% of 360,000 active; in the data active = inhibition above about 50%
# Peg3 prom inh: Peg3 promoter-driven luciferase inhibitors, primary screen, cell-based, HeLa, luciferase luminescence; HeLa PEG-Prom luciferase reporter, overnight; inhibition, % at 20 µM; 1.7% of 360,000 active; AID 588405, 2011;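 active = inhibition of at least 50% at 20 µM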
# TROY NFkB inh: inhibitors of TROY-driven NF-kB signaling, primary screen, Q293 LMP1-TROYcd cells, NF-kB luciferase, uHTS; Q293 LMP1-TROYcd NF-kB luciferase reporter, 4 h; inhibition, % at 10 µM; 0.98% of 360,000 active;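 active = compounds whose plate-normalised and pattern-corrected inhibition of the luciferase reporter signal at the single screening dose is 50% or more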
# Active calls of the source: *; x = not tested or not shown. Hits are enriched below; roughly 4% of the tested compounds scored in any of these assays.
SMILES,KKLEB tox,CF NFkB inh,HIF-2a inh,TWEAK Fn14 block,Peg3 prom inh,TROY NFkB inh
CC(C)Cc1nc2oc3c(NCCCN4CCOCC4)ncnc3c2c2c1CCC2,-15,17,-45,-54,5,6
Cc1ccc(NC(=O)CN(C)C(=O)Cn2c(=O)oc3ccccc32)cc1,10,-13,3,0,5,-48
O=c1c2c(-c3ccccc3)csc2nc2c3ccccc3c(NCCN3CCOCC3)nn12,-10,-18,-101,-19,108*,6
COc1cc(C2CC(=O)c3c([nH]c(C(=O)OCCOC(C)C)c3C)C2)cc(OC)c1OC (centres undefined),-9,21,-6,61*,38,41
CC(C)c1ccc(S(=O)(=O)/N=C2\C=C(NS(=O)(=O)c3ccccc3)C(=O)c3ccccc32)cc1,-3,74*,-13,0,-7,-5
CCc1cc(-c2[nH]ncc2-c2nc3ccccc3n2C)c(O)cc1O,-20,24,27,-16,1,15
Cc1cc(C)n(-c2nc(Nc3ccccc3)nc(-n3nc(C)cc3C)n2)n1,13,-9,-2,6,16,-8
CCOC(=O)c1oc2ccccc2c1CN1CCN(C)CC1,7,-3,13,86*,-6,x
Cc1ccc(C2=Nc3ccccc3N=C(c3ccco3)C2)c(O)c1,-10,14,-34,34,-30,50*
Cc1cc(NC(=O)NC(=O)c2ccccc2)no1,4,4,-231,-2,-222,-16
O=C(c1ccoc1)N1CCN(c2cc(-c3ccncc3)nc3cc(-c4cccc(Cl)c4)nn23)CC1,-30,20,-5,13,19,-6
CCCCN(CCCC)S(=O)(=O)c1ccc(NC(=O)Cc2cccs2)cc1,-1,8,11,6,30,51*
FC(F)(F)c1cccc(NC(=S)NCc2ccc(Cl)cc2)c1,5,28,-19,57*,40,60*
CC(C)(C)OC(=O)NCc1ccc(NC(=O)c2nc[nH]c2C(=O)NCCCCCCNC(=O)c2[nH]cnc2C(=O)Nc2ccc(CNC(=O)OC(C)(C)C)cc2)cc1,-83*,88*,13,-19,101*,12
CS(=O)(=O)N1CCc2cc(-c3csc(NC(=O)C(c4ccccc4)c4ccccc4)n3)ccc21,15,-22,-22,2,11,3
O=C(NN=C1CCCCCC1)c1cccs1,20,-24,-28,-13,3,-44
CCOc1ccc(OCc2ccc(C(=O)NN=Cc3ccc[nH]3)cc2)cc1,-43,40,-136,52*,-51,10
NC(=O)COC(=O)c1ccccc1Nc1ccc(SC(F)F)cc1,6,-18,-139,-24,-131,-48
CC1(C)CC(NC(=O)COc2ccccc2Cl)CC(C)(C)N1,-2,-25,-46,78*,-156,75*
CC(=O)c1ccc(-n2c(C)ccc2-c2ccccc2)cc1,4,14,-130,82*,-53,37
CC(C)(C)c1ccccc1OCC(=O)NCc1ccccc1,12,17,11,-3,10,-22
CCC(C)(C)NC(=O)C(c1ccc(OC)cc1)N(C(=O)CCC(=O)Nc1cc(C)on1)c1ccccc1F (centres undefined),11,-3,17,1,10,3
Cc1cccc(Nc2nc(N3CCOCC3)nc(N3CCOCC3)n2)c1,-14,51*,29,-5,7,0
O=C(NCc1ccccc1)C(c1cc2ccccc2o1)n1c(=O)c(-c2ccccc2)nc2ccccc21 (centres undefined),x,x,-101,x,x,x
O=C1C=CC2=C3c4cc(O)c(O)cc4CC3(O)COC2=C1O (centres undefined),-6,19,7,86*,34,0
SMILES,KKLEB tox,CF NFkB inh,HIF-2a inh,TWEAK Fn14 block,Peg3 prom inh,TROY NFkB inh
COc1ccc([C@H]2CC(=O)C=C(c3cc(C=O)ccc3OC)C2)cc1,-8,-8,6,16,22,10
CC(C)C[C@H]1CN([C@@H](CC(C)C)CN2CCC[C@@H]2CN2C(=S)NC[C@@H]2Cc2ccc(O)cc2)C(=S)N1CC1CCCCC1,-55*,65*,-12,13,95*,16
O=C(N/N=C/c1cn(Cc2ccccc2)c2ccccc12)c1cccnc1,-9,4,-17,54*,18,7
COc1ccccc1C(C)NC(=O)CCNC(=O)c1ccc(Cl)cc1 (centres undefined),16,12,8,-4,4,-5
COc1cc2nc(N3CCN(C(=O)OCc4ccccc4)[C@H](C(=O)NC(C)(C)C)C3)nc(N)c2cc1OC,6,-14,0,-1,-8,-6
O=C(OCCNc1nc(-c2ccccc2)nc2ccccc12)c1cccnc1,-6,-7,11,12,21,-1
COc1ccc2nc(C)cc(SCC(=O)N/N=C/c3cccc4ccccc34)c2c1,-42,45,-7,8,60*,41
COc1ccc(OC)c(NC(=O)CSc2ncnc3c2cnn3-c2ccccc2Cl)c1,3,-16,27,74*,13,40
Cc1cccc(NC(=S)N2CCN(C(=O)c3ccco3)CC2)c1C,-1,8,5,2,6,3
COc1ccc(Oc2cn[nH]c2-c2ccc(O)cc2O)cc1,-3,14,-7,13,16,x
COCCN(C(=O)COC(=O)c1ccc(C=O)cc1)c1c(N)n(Cc2ccccc2)c(=O)[nH]c1=O,-8,-5,3,-4,19,-7
CC(C)OCCCNC1=C(Cl)C(=O)c2ccccc2C1=O,-24,7,64*,-12,-230,-21
COc1ccccc1-c1cc(C(F)(F)F)nc(N2CCCCC2)n1,-5,6,5,-6,3,4
CCN(CC)S(=O)(=O)c1ccc(OC)c(NC(=O)OCc2ccccc2)c1,-1,16,13,20,12,-4
COc1ccc(-n2c(C)cc(C(=O)COC(=O)c3ccc(O)cc3O)c2C)cc1,22,29,-58,54*,-96,23
c1ccc([C@H]2CNCCN2CCc2cccc3ccccc23)cc1,-14,32,1,13,86*,13
Cc1ccc2oc(C(=O)N3CCN(c4cccc(C)n4)CC3)c(C)c2c1,0,-5,-121,69*,-29,-33
Cc1ccc(C(=O)Nc2sc3c(c2C(=O)O)CCCCC3)o1,8,-6,-125,65*,-160,-31
Cc1ccccc1C(=O)Oc1cccc(Nc2ncnc3ccccc23)c1,2,14,-2,53*,-23,51*
COc1cc(NC(=O)c2ccco2)c(C(=O)OCC(=O)c2c[nH]c3ccccc23)cc1OC,-11,5,0,10,75*,-8
